# Results from PubChem BioAssay (EPA / NIEHS).
# Inconclusive results are not listed. Active and inactive are the calls of the source. How the source made its calls, unless noted: active means hit-call score of the fitted dose curve at least 0.9, where 1 is the maximum; inactive means score below 0.9.
# Experiments:
# [1] = CCTE_Deisenroth_5AR_NBTE_acceptor: CCTE's 5alpha-reductase NanoBRET Target Engagement Assay - Autofluorescence Screen, Deisenroth Lab (AID 2284321); conditions: actives raise or lower the signal;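 further: compound fluorescence in the acceptor channel under 460 nm excitation flags autofluorescence artifacts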
# Summary of the method: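 Autofluorescence check: ToxCast chemicals, nominal 100 uM, excitation 460 nm, n=3 runs. Acceptor fluorescence endpoint, bidirectional fit relative to DMSO. Parent assay in HEK293T, 5 h post-dose.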
# SRD5A2 (gene 6716) = assay: CCTE_Deisenroth_5AR_NBTE_ratio: CCTE's 5alpha-reductase NanoBRET Target Engagement Assay - Ratio, Deisenroth Lab (AID 2284322); conditions: actives raise or lower the signal
# Summary of the method: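 HEK293T transiently expressing SRD5A2-NanoLuc; cells exposed to chemical (8-point, 10 nM - 29.9 uM) for 5 h total, testosterone tracer added for final 2 h. NanoBRET acceptor/donor ratio (650/460 nm), bidirectional fit vs DMSO.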
# [2] = VALA_TUBIPS_Antagonist_CellCount: Viability Assessment in the VALA Sciences human iPS-derived Endothelial Tubule Formation (TUBIPS) Antagonism Assay (AID 2284335; active means hit-call score of the fitted dose curve at least 0.9, where 1 is the maximum)
# [3] = VALA_MIGHUV1_ScratchOnly_WoundArea: VALA Sciences human Umbilical Vein Endothelial Cell Migration (MIGHUV) Assay, Area of Scratch Wound Inhibited Recovery (AID 2284336; active means hit-call score of the fitted dose curve at least 0.9, where 1 is the maximum)
# Summary of the method: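 HUVEC monolayers (9000 cells/well) were scratched after 24 h, dosed within 30 min (six concentrations, triplicate, 0.1% DMSO), allowed 24 h recovery, then fixed. Hoechst-stained nuclei in the wound imaged; cytochalasin D as reference.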
# [4] = VALA_TUBHUV_Agonist_TubuleLength: VALA Sciences human Umbilical Vein Endothelial Tubule Formation (TUBHUV) Agonism Assay (AID 2284337; active means hit-call score of the fitted dose curve at least 0.9, where 1 is the maximum)
# Summary of the method: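 HUVEC co-cultured with fibroblasts (1:3) 3 days in 10 ng/ml VEGF, then 3 days with compound plus VEGF; 0.1 % DMSO neutral control. Fixed, nuclear and CD31 stained; tubule length by fluorescence imaging.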
# [5] = VALA_TUBIPS_Agonist_CellCount: Viability Assessment in the VALA Sciences human iPS-derived Endothelial Tubule Formation (TUBIPS) Agonism Assay (AID 2284338; active means hit-call score of the fitted dose curve at least 0.9, where 1 is the maximum)
# [6] = TAMU_PeakParms_SingleDonor1434_Asystole: Texas A&M University (TAMU) 1.5-hr Human Induced Pluripotent Stem Cell (iPSC)-derived Cardiomyocytes Calcium (Ca+2) Flux Assay for Cardiotoxicity: Asystole (quiescence of beating) (AID 2284328; active means hit-call score of the fitted dose curve at least 0.9, where 1 is the maximum)
# Summary of the method: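 Donor 1434 iPSC-cardiomyocytes exposed 90 min at 37C, 5% CO2, to 0.2, 1, 10 and 100 uM in 0.5% DMSO. Ca2+ dye fluorescence gave average peak frequency; POD is EC95, a 95% beat-rate drop versus controls.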
# TTR (gene 7276) = assay: CCTE_GLTED_hTTR_0.5uM: CCTE's human Transthyretin (hTTR) Inhibition Assay, with 0.5uM TTR, Great Lakes Toxicology and Ecology Division (GLTED) Lab (AID 2284320)
# Summary of the method: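 Cell-free displacement assay in which human TTR at 0.5 uM was incubated with test chemical for 2 h. Displacement of the ANSA probe was read by fluorescence at 380 nm excitation/475 nm emission. Loss of signal was fitted in the positive direction versus DMSO.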
# [7] = CCTE_Mundy_HCI_iCellGluta_NOG_NeuronCount: CCTE's Neurite Outgrowth Assay in iCellGluta cells for Neuron Count, Mundy Lab (AID 2284340; active means hit-call score of the fitted dose curve at least 0.9, where 1 is the maximum;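 further: cells fixed about 48 h after compound addition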)
# Summary of the method: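 Neuron count read by automated high-content imaging of Hoechst 33342 and betaIII-tubulin/Alexa Fluor-488 labelling in human iPSC glutamatergic neurons. Activity fitted relative to DMSO.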
# [8] = IUF_NPC1_cytotoxicity_72hr: Cytotoxicity Assessment at 72 hours in the Leibniz Research Institute for Environmental Medicine (IUF) Neural Progenitor Cell Proliferation Assay (NPC1) (AID 2284332; active means hit-call score of the fitted dose curve at least 0.9, where 1 is the maximum;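 further: rising LDH signal means more cytotoxicity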)
# Summary of the method: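 Spheres of primary human neural progenitors are plated one per well on day 0 in growth-factor medium and dosed at once. After three days at 37C, supernatant LDH is measured fluorimetrically via resazurin reduction.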
compound,measurement,setting,value
CC(C)(c1ccc(OCC2CO2)cc1)c1ccc(OCC2CO2)cc1 (configuration not stated),outcome,[1],inactive
same,outcome,SRD5A2 (gene 6716),inactive
ClCC(Cl)CCl,outcome,[2],inactive
same,outcome,[3],inactive
same,outcome,[4],inactive
same,outcome,[5],inactive
Oc1cccc2cccnc12,outcome,[6],inactive
O=C(O)C(F)(F)C(F)(F)C(F)(F)C(F)(F)C(F)(F)C(F)(F)F,AC50,TTR (gene 7276),0.395 µM (active)
same,outcome,[7],inactive
O=C(OC1CCCCC1)c1ccccc1C(=O)OC1CCCCC1,outcome,[1],inactive
same,outcome,SRD5A2 (gene 6716),inactive
N#CN=C(N)N,outcome,[1],inactive
same,outcome,SRD5A2 (gene 6716),inactive
ClC(Cl)=C(Cl)C(Cl)=C(Cl)Cl,outcome,[6],inactive
O=[N+]([O-])c1ccc(O)c([N+](=O)[O-])c1,outcome,[1],inactive
same,AC50,SRD5A2 (gene 6716),64.9 µM (active)
O=C(O)C(F)(F)C(F)(F)C(F)(F)C(F)(F)C(F)(F)C(F)(F)C(F)(F)C(F)(F)C(F)(F)C(F)(F)F,AC50,TTR (gene 7276),1.98 µM (active)
same,outcome,[1],inactive
same,outcome,SRD5A2 (gene 6716),inactive
O=C1C(Cl)=C(Cl)C(=O)c2ccccc21,outcome,[1],inactive
same,outcome,SRD5A2 (gene 6716),inactive
C=C(C)C(=O)[O][Sn]([CH2]CCC)([CH2]CCC)[CH2]CCC,AC50,[1],5.27 µM (active)
same,AC50,SRD5A2 (gene 6716),4.42 µM (active)
same,AC50,[7],0.202 µM (active)
c1cc[c]([Hg][c]2ccccc2)cc1,outcome,[1],inactive
same,outcome,SRD5A2 (gene 6716),inactive
CC(C)(C)c1cc(O)ccc1O,outcome,[6],inactive
same,outcome,[2],inactive
same,outcome,[3],inactive
same,AC50,[4],56 µM (active)
same,AC50,[5],50 µM (active)
O=C1C2(Cl)C3(Cl)C4(Cl)C(Cl)(Cl)C5(Cl)C3(Cl)C1(Cl)C5(Cl)C24Cl (configuration not stated),AC50,[7],17.9 µM (active)
C[C@H]1CCCC(=O)CCC/C=C/c2cc(O)cc(O)c2C(=O)O1,outcome,[1],inactive
same,outcome,SRD5A2 (gene 6716),inactive
CCC[CH2][Sn]([CH2]CCC)([CH2]CCC)[O]C(=O)c1ccccc1,AC50,[1],6.56 µM (active)
same,AC50,SRD5A2 (gene 6716),10 µM (active)
CCN1CCC2(CC1)COc1cc3c(cc12)N(C(=O)c1ccc(-c2ccc(-c4nnc(C)o4)cc2C)cc1)CC3,AC50,[1],2.17 µM (active)
same,AC50,SRD5A2 (gene 6716),5.8 µM (active)
CC(=O)[O][Hg][c]1ccccc1,AC50,[1],25.3 µM (active)
same,AC50,SRD5A2 (gene 6716),50 µM (active)
CCC1(c2ccc(N)cc2)CCC(=O)NC1=O (configuration not stated),outcome,[1],inactive
same,outcome,SRD5A2 (gene 6716),inactive
O=C(Nc1ccc2[nH]ccc2c1)c1cc2cc(F)ccc2n1Cc1cccc(F)c1,outcome,[1],inactive
same,AC50,SRD5A2 (gene 6716),3.93 µM (active)
C[C@@H]1C[C@@H]([C@H](O)CC2CC(=O)NC(=O)C2)C(=O)[C@@H](C)C1,outcome,[1],inactive
same,AC50,SRD5A2 (gene 6716),0.0871 µM (active)
CCOP(=S)(OCC)Oc1nc(Cl)c(Cl)cc1Cl,outcome,[1],inactive
same,outcome,SRD5A2 (gene 6716),inactive
same,outcome,[6],inactive
same,outcome,[8],inactive
COP(=O)(OC)O/C(=C\Cl)c1cc(Cl)c(Cl)cc1Cl,AC50,[8],75.5 µM (active)
same,AC50,[7],51.5 µM (active)
